# TRb-SRC2 inh: disrupts binding of human TR beta to SRC2. P10828. TRbeta-SRC2 peptide binding, fluorescence polarization; receptor liganded with 1 µM T3. Potency, µM (highest dose often 106 µM), without a hit: top-dose activity change, negative = inhibition, usual class: inhibitors. 0.065% of 280,000 active. AID 1469;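 also: plate controls were bound peptide for no effect and peptide without receptor for full effect; nearly all actives have a fitted effect of over 50% in size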
# Target sequence (P10828 whole entry, looked up): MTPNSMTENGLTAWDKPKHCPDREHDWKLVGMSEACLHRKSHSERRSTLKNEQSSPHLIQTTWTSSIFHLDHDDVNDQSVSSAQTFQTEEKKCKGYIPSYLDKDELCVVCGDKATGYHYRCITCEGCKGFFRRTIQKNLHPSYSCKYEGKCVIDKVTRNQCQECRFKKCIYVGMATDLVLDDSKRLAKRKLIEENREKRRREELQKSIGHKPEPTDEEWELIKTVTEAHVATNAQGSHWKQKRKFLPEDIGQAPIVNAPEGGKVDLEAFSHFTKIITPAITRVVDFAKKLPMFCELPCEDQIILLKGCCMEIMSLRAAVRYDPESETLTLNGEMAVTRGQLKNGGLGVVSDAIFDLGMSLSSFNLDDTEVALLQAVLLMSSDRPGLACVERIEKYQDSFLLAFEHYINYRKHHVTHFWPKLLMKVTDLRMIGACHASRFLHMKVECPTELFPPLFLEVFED
#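 Decrease in fluorescence polarization of 20 nM Texas Red SRC2 coactivator peptide flagged inhibition of its binding to 0.6 uM TRb LBD; 1 uM T3 included, incubation 5 hr, ex 555/em 632 nm.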
# Tau ThT inhib: inhibitors of human tau fibril formation, thioflavin T binding | P10636 | recombinant tau K18 P301L, heparin-induced fibrillization, ThT fluorescence | Potency, µM (top dose mostly 57.4 µM), for inactives: at the top dose activity, negative = inhibition, actives largely listed as inhibitors | 2.1% of 270,000 active | AID 1460; also: nearly all actives have a fitted effect of over 55% in size
# Target sequence (P10636 561-689 P618L limits assumed): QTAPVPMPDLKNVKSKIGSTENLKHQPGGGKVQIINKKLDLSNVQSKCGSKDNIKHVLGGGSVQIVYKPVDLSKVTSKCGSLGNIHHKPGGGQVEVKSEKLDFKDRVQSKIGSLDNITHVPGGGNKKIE
#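 Tau K18 P301L fragment (15 uM unlabeled plus 0.24 uM Alexa 594-labeled) in 100 mM sodium acetate pH 7 with compound, fibrillization induced by 20 uM heparin for 6 hr at 37 C. Thioflavin T (30 uM) added, fluorescence read after 1 hr (ex 450, em 510 nm).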
# Tau fibril FP: inhibitors of human tau fibril formation; AID 1468; K18 P301L tau heparin fibrillization, Alexa594 FP, 6 h; 0.39% of 280,000 active; Potency, µM (doses to about 57.7 µM), without a hit: top-dose activity, negative = inhibition, usual class: inhibitors; also: nearly all actives have a fitted effect of over 55% in size
#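 Compound effects on tau fibrillization are measured by Alexa 594 fluorescence polarization (ex 555, em 632 nm). K18 P301L tau is used at 15 uM with 0.24 uM labeled tracer, and 20 uM heparin induces aggregation over 6 hr at 37 C.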
# Tau fluor cs: counter-screen for tau fibril formation inhibitors | tau K18 P301L Alexa594 fluorescence, heparin fibrillization | Potency, µM (top dose mostly 57.7 µM), for the others: at the top dose activity change, negative = decrease | 0.93% of 280,000 active; also: nearly all actives have a fitted effect of over 55% in size
#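 Human tau K18 P301L (15 uM unlabeled, 0.24 uM Alexa 594-labeled) in 100 mM sodium acetate pH 7 with 20 uM heparin, 6 hr at 37 C. ThT 30 uM added, 1 hr ambient; Alexa 594 FP and total fluorescence read at 555/632 nm.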
# TR SRC2 fluor cs: alters Texas Red total fluorescence, flagging assay interference; TRb/SRC2 Texas Red total fluorescence interference; Potency, µM (highest dose often 106 µM), inactives show at the highest dose fluorescence change, negative = quenching; 0.29% of 280,000 active; active = well fitted curve in either direction with a large enough effect; inconclusive = small, poorly fitted or top-dose-only effect
#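 Human TRb ligand-binding domain at 0.6 uM with 20 nM Texas Red SRC2 peptide in Tris buffer containing 1 uM T3 and 5% DMSO, incubated with compound 5 h at ambient temperature. Total fluorescence (555/632 nm) calculated as parallel + 2 × perpendicular.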
# * marks the source's active call; other numbers are inactive results; ? = inconclusive; . = no result shown; ! = not active in a repeat; [ ] = another dose, or the depositor's remark. Sampled rows, rich in hits. Any-hit rate of the full collection: about 3%. Unless noted, calls follow the shape of the dose curve; as a rule, active = well fitted curve in the direction sought with a large enough effect; inconclusive = small, poorly fitted or top-dose-only effect, or another doubt; inactive = no such curve, though single readings can be large; an effect the other way counts as inactive or inconclusive. Unless noted, % is scaled to controls: 0 for no effect and ±100 for the full control effect; potency is read from the fitted curve at half-maximal effect.
SMILES,TRb-SRC2 inh,Tau ThT inhib,Tau fibril FP,Tau fluor cs,TR SRC2 fluor cs
COC(=O)N/N=C/c1cn(Cc2ccccc2Cl)c2ccccc12,3.4%,-15.3%,10.3%,?,-1.5%
Oc1ccc(NCc2ccccc2OCc2ccccc2Cl)cc1,-19.0%[11.2 µM],28.2µM*,-14.7%,15.8µM*[quencher],?
COc1cc(-c2oc3ccc(C)cc3c(=O)c2O)cc(OC)c1OC,1.1%,?,-6.7%,-27.8%,-0.4%
COc1ccc(/C=C/C(=O)CC(=O)/C=C/c2cccc(O)c2OC)cc1O,?,1.26µM*,-9.3%,8.91µM*[quencher],?
CCOC(=O)c1sc2nc3c(SCC(=O)O)cc(C(=O)c4ccccc4O)cn3c(=O)c2c1C,-3.0%,?,0.9%,-3.0%,0.1%
COc1ccc(-c2cc(-c3cc(F)ccc3O)[nH]n2)cc1OC,14.5%,?,?,25.1µM*[quencher],-5.5%
O=C(Nc1cc(Cl)cc(Cl)c1)c1cccc(OC(F)F)c1,-13.8%,?,20µM*,?,0.5%
O=C(/C=C/NNC(=O)c1ccc(Br)cc1)c1ccccc1,-0.5%,25.1µM*,-2.6%,?,-0.2%
CCOC(=O)N1CCN(c2ncnc3c2[nH]c2ccc(OC)cc23)CC1,-7.4%,8.91µM*,3.4%,-28.9%,-3.0%
Cc1cc(C)cc(NS(=O)(=O)c2ccc3[nH]cc(C(=O)N4CCCCCC4)c(=O)c3c2)c1,-2.0%,0.1%,-6.0%,-13.6%,-1.1%
Fc1cccc(NC(=S)NNc2c3ccccc3nc3ccccc23)c1,-1.8%,7.94µM*,-16.8%,11.2µM*[quencher],-7.8%
CCCCCCCC1CCC(=O)O1 (configuration not stated),8.2%[201 µM],.,.,.,-3.2%[201 µM]
COc1ccc(NC(=O)c2cnc3cc(C)ccn3c2=O)c(OC)c1,-3.8%,?,-3.6%,-22.6%,3.5%
CC(=O)N1CC=C2C(C#N)=C(N)C(C#N)(C#N)[C@H](c3ccoc3)[C@H]2C1,-13.1%,?,?,-23.5%,4.6%
Oc1ccc(Br)cc1-c1cc(-c2ccc(Cl)cc2)n[nH]1,13.1%,?,?,?,-1.8%
O=C(/C=C/c1ccccc1)/C=C/c1ccccc1,-5.8%,7.94µM*,?,-20.3%,-5.0%
Oc1ccc(NCc2ccc(OCc3ccccc3)cc2)cc1,-0.1%[11.2 µM],?,-7.0%,?,-13.4%[11.2 µM]
COc1cccc(=O)c2c(C)n(-c3ccc(C(=O)O)cc3)c(C)c12,-3.1%,15.8µM*,?,-13.8%,3.5%
CC1CCc2nc3ccc(S(=O)(=O)N4CCC(C(=O)NCc5ccccc5Cl)CC4)cc3c(C(=O)O)c2C1 (configuration not stated),-9.8%,-12.9%,-4.4%,-10.1%,20µM*[quencher]
CCOc1ccc(NC(=O)c2c(Nc3ccccc3C)sc(C(=O)c3ccc(Cl)cc3)c2N)cc1,5.6%,?,2.5%,?,1.6%
O=C(O/N=C\c1ccc(N2CCCCC2)c([N+](=O)[O-])c1)c1ccc(Cl)cc1Cl,-6.9%,5.01µM*,-1.5%,-24.6%,0.2%
Cc1ccc(-c2nnc(Nc3cccc(O)c3)c3ccccc23)cc1S(=O)(=O)N1CCCCC1,2.3%,-13.3%,?,8.91µM*[quencher],-9.4%
CC(C)CO/N=C1/C[C@@H](O)[C@@H](O)[C@@H]2[C@@H]3C(=O)N(Cc4ccc5c(c4)OCO5)C(=O)[C@H]3CC[C@@H]12,-0.9%[11.2 µM],-3.6%[11.5 µM],0.8%[11.6 µM],0.7%[11.6 µM],-20.6%[11.2 µM]
Cc1ccccc1OCc1ccc(-c2nc(C#N)c(NCc3cccnc3)o2)o1,-3.9%,?,?,17.8µM*[quencher],?
CNC(=O)c1ccc(-c2sc3nc(N4CCOCC4)c4c(c3c2N)CCCC4)o1,-20.4%,15.8µM*,20.0%,14.1µM*[quencher],-8.2%
SMILES,TRb-SRC2 inh,Tau ThT inhib,Tau fibril FP,Tau fluor cs,TR SRC2 fluor cs
C=CC(C1=CC(=O)C(OC)=C(OC)C1=O)c1ccccc1 (configuration not stated),-2.5%,12.6µM*,?,25.1µM*[quencher],-1.0%
CCCN(C/C=C/I)C1CCc2cccc(O)c2C1 (configuration not stated),6.4%,-3.1%,3.3%,-4.8%,-1.0%
CC(C)c1ccc(NS(=O)(=O)c2ccc3[nH]cc(C(=O)N4CCC(C(N)=O)CC4)c(=O)c3c2)cc1,0.8%,-9.8%,-7.1%,-12.9%,0.3%
N#Cc1c(Nc2cccc(F)c2)sc(C(=O)c2ccc(Cl)cc2)c1N,-3.1%,28.2µM*,?,?,2.3%
CC(=O)Nc1ccc2nc(NC(=O)c3cccs3)sc2c1,4.4%,.,-3.8%,-6.0%,-3.4%
CCOc1ccc(-c2cc(C(=O)N3CCN(S(=O)(=O)c4cc(Cl)ccc4OC)CC3)[nH]n2)cc1,6.3%,0.3%,-7.3%,-28.9%,10.6%
CSc1ccc(C2NC(=O)c3c(sc4c3CCN(C)C4)N2)cc1 (configuration not stated),3.5%,-5.4%,1.5%,-8.2%,-2.9%
CCN1C=C(Cc2ccc(OC)cc2)C2=C(C1)C(c1ccc(OC)cc1)C(C#N)=C(N)O2 (configuration not stated),?,?,5.3%,-15.3%,50.1µM*[fluorescent]
CCOC(=O)c1c(C)sc(-c2c(-c3ccc4c(c3)OCCO4)[nH]c3c2c(=O)n(C)c(=O)n3C)c1O,5.6%,-3.9%,?,?,13.5%
CCOC(=O)C1=C(C)N(c2ccc(C)cc2)C(=O)/C1=C\c1cccs1,-9.9%,15.8µM*,-17.7%,-25.4%,-0.6%
COc1ccc(NC(=O)Nc2cccs2)cc1OC,-5.9%,15.8µM*,1.6%,?,-5.2%
Cc1ccc(/C=C\c2nccc3c2[nH]c2ccccc23)cc1,0.8%,?,-15.3%,11.2µM*[quencher],-2.0%
COc1cccc(NC(=O)Nc2cccs2)c1,-10.4%,?,13.6%,?,-0.2%
CCc1ccc(CNc2ccc(O)cc2)cc1,-12.8%,3.16µM*,7.08µM*,?,0.1%
CCN(CC)CCCNc1oc(/C=C/c2ccc(OC)c(OC)c2)nc1C#N,-0.2%,-10.8%,3.3%,-8.7%,-3.0%
CCOc1ccc(NC(=O)Nc2cccc(C(=O)O)c2)cc1,5.4%,-10.7%,5.3%,-8.7%,-0.6%
O=C(Nc1ccccc1)Nc1cccc(Cl)c1,-1.0%,10.2%,?,?,-1.1%
CCCN1C(=O)S/C(=C\c2ccc(N3CCOCC3)o2)C1=O,4.3%,17.8µM*,-18.1%,-26.6%,-0.5%
O=C(Nc1cccc(-c2csc(Nc3ccc(Cl)cc3)n2)c1)c1cccc(C(F)(F)F)c1,-2.1%,12.6µM*,-3.1%,7.94µM*[quencher],-2.5%

# Source: PubChem BioAssay
